Records with an inconclusive call do not appear. Calls of active or inactive are those of the source. The calls were made as follows, unless noted: active = hit-call score of the fitted dose curve at least 0.9, where 1 is the maximum; inactive = score below 0.9.
Key:
[1] = target: Paired box protein Pax-6 (Homo sapiens) (UniProt P26367); assay: ATG_Pax6_CIS: Attagene CIS-FACTORIAL HepG2 Assay for human Paired Box 6 (PAX6) (AID 2282956); details: HepG2 CIS-FACTORIAL PAX6 reporter transcription, RNA readout; actives raise or lower the signal
In short: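 Multiplexed cis-reporter HepG2 system; 24 h treatment; reporter mRNA read by RT-PCR/CE fluorescence; bidirectional fit vs DMSO.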

[2] = ATG_PPRE_CIS: Attagene CIS-FACTORIAL HepG2 Assay for human Peroxisome Proliferator-activated Response Element (PPRE) (AID 2282958); details: HepG2 PPRE cis-element reporter, Attagene transcription factor profiling; actives raise or lower the signal
In short: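 HepG2 cells transiently transfected with multiplexed cis-element reporter units measure endogenous transcription factor activity. After 24 h compound exposure, reporter mRNA is quantified by RT-PCR, 6-FAM labeling, HpaI digestion and capillary electrophoresis; bidirectional fits are made against DMSO baseline.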

[3] = ATG_RORE_CIS: Attagene CIS-FACTORIAL HepG2 Assay for human RAR-related Orphan Receptor Element (RORE) (AID 2282959); details: HepG2 Attagene cis-factorial RORE reporter, mRNA; actives raise or lower the signal
In short: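 HepG2 cells transiently transfected with multiple cis-element reporter transcription units, exposed to chemical for 24 h. Reporter mRNA quantified by RT-PCR, 6-FAM primer-extension labeling, HpaI digestion and capillary electrophoresis; bidirectional fit versus DMSO baseline.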

[4] = ATG_Sox_CIS: Attagene CIS-FACTORIAL HepG2 Assay for human SRY-box transcription factor (SOX) (AID 2282960); details: HepG2 Attagene cis-factorial SOX reporter, mRNA; actives raise or lower the signal
In short: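 HepG2 cells transiently transfected with cis-element-driven multiple reporter transcription units, dosed 24 h; reporter mRNA measured by RT-PCR, FAM labelling, HpaI digestion and capillary electrophoresis. Bidirectional fit versus DMSO baseline.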

[5] = ATG_SREBP_CIS: Attagene CIS-FACTORIAL HepG2 Assay for human Sterol Regulatory Element Binding (SREBP) (AID 2282962); details: HepG2 Attagene cis-factorial SREBP reporter, mRNA; actives raise or lower the signal
In short: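 mRNA induction of transfected cis-promoter reporters in HepG2 cells, 24 h post-dose. Detection: RT-PCR with 6-FAM-labelled products, HpaI digest, capillary electrophoresis. DMSO served as negative control and baseline.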

[6] = target: Signal transducer and activator of transcription 3 (Homo sapiens) (UniProt P40763); assay: ATG_STAT3_CIS: Attagene CIS-FACTORIAL HepG2 Assay for human Signal Transducer and Activator of Transcription 3 (STAT3) (AID 2282963); details: HepG2, Attagene cis-factorial STAT3 reporter transcription; actives raise or lower the signal
In short: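 Values derive from bidirectional fits relative to DMSO of reporter mRNA levels, measured by RT-PCR with capillary electrophoresis, in HepG2 cells carrying transiently transfected cis-regulated reporter units and exposed 24 h.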

[7] = ATG_TA_CIS: Attagene CIS-FACTORIAL HepG2 Assay for human TA Basal Promoter (AID 2282964); details: HepG2 Attagene CIS-factorial TA basal promoter reporter; actives raise or lower the signal
In short: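 Background-control readout: TA basal promoter reporter mRNA, fitted in both directions relative to DMSO. Measured by RT-PCR and capillary electrophoresis 24 hours after treating HepG2 human liver cells transiently carrying multiplexed cis-regulated reporter constructs.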

[8] = ATG_TCF_b_cat_CIS: Attagene CIS-FACTORIAL HepG2 Assay for human T-Cell-Factor with beta-catenin (TCF/b-cat) (AID 2282965); details: HepG2 TCF/beta-catenin cis-reporter transcription, actives raise or lower the signal
In short: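 HepG2, transient MRTU transfection, cis-element-driven reporters (endogenous TFs). 24 h compound exposure. Readout: reporter mRNA by RT-PCR + 6-FAM primer extension, HpaI digest, capillary electrophoresis. Gain/loss fit vs DMSO baseline.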

[9] = ATG_TAL_CIS: Attagene CIS-FACTORIAL HepG2 Assay for human TAL Basal Promoter (AID 2282966); details: HepG2 Attagene cis-factorial TAL promoter reporter; actives raise or lower the signal;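 also: background control endpoint measuring basal TAL promoter reporter mRNA not a specific factor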
In short: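 Fluorescence of labelled reporter cDNA fragments, resolved by capillary electrophoresis, gave the readout. Human HepG2 liver cells carried transiently transfected cis-element reporter units and were treated for 24 hours; activity was fitted bidirectionally against DMSO.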

[10] = ATG_TGFb_CIS: Attagene CIS-FACTORIAL HepG2 Assay for human Transforming Growth Factor (TGF) (AID 2282967); details: HepG2 Attagene CIS TGFb reporter, mRNA transcription; actives raise or lower the signal
In short: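 Endogenous TGFB1-linked transcription factor activity read as reporter mRNA via RT-PCR and capillary electrophoresis, 24 h after dosing transiently transfected HepG2 cells. Gain or loss of signal fitted relative to DMSO.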

[11] = target: X-box-binding protein 1 (Homo sapiens) (UniProt P17861); assay: ATG_Xbp1_CIS: Attagene CIS-FACTORIAL HepG2 Assay for human X-box Binding Protein 1 (XBP1) (AID 2282972); details: HepG2 XBP1 cis-element reporter, Attagene multiplex; actives raise or lower the signal
In short: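 Fluorescence-labelled cDNA fragments from reporter transcripts, separated by capillary electrophoresis, give the signal. Source: HepG2 cells transfected with promoter-driven reporter units, harvested 24 h post-dose. DMSO served as reference for bidirectional curve fitting.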

[12] = ATG_M_19_TRANS: Attagene TRANS-FACTORIAL HepG2 Assay for M19 Transcription Factor (Internal Marker) (AID 2282974; active = hit-call score of the fitted dose curve at least 0.9, where 1 is the maximum); details: HepG2 Attagene TRANS-FACTORIAL M19 internal marker reporter
In short: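 HepG2 cells transiently transfected with multiple GAL4-UAS reporter transcription units were exposed to chemicals for 24 h. Reporter mRNA was read by RT-PCR, 6-FAM primer extension, HpaI digestion and capillary electrophoresis; gain of signal fitted relative to DMSO.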

[13] = ATG_VDRE_CIS: Attagene CIS-FACTORIAL HepG2 Assay for human Vitamin D Receptor Element (VDRE) (AID 2282968); details: HepG2 VDRE cis-reporter transcription, actives raise or lower the signal
In short: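 Cell-based multiplexed reporter format in human liver HepG2 cells, 24 h post-dose. Fluorescence from capillary electrophoresis of reporter cDNA gives the signal, with DMSO as negative control and baseline.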

[14] = ATG_GAL4_TRANS: Attagene TRANS-FACTORIAL HepG2 Assay for GAL4 (Internal Marker) (AID 2282976; active = hit-call score of the fitted dose curve at least 0.9, where 1 is the maximum); details: HepG2 Attagene TRANS GAL4 internal marker reporter
In short: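 First, HepG2 cells were transfected with reporter units under GAL4-UAS control. Next, they were treated with chemical for 24 h. Finally, RNA was reverse-transcribed, PCR-amplified, FAM-labelled and resolved by capillary electrophoresis, with induction scored against DMSO.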

[15] = target: Transcription factor Sp1 (Homo sapiens) (UniProt P08047); assay: ATG_Sp1_CIS: Attagene CIS-FACTORIAL HepG2 Assay for human Specificity Protein 1 (Sp1) (AID 2282961); details: HepG2 Sp1 cis-reporter transcription, actives raise or lower the signal
In short: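 HepG2 cells transiently transfected with multiple reporter transcription units driven by cis-regulatory elements; Sp1-responsive reporter mRNA measured 24 h after dosing by RT-PCR and capillary electrophoresis fluorescence, fitted bidirectionally against DMSO baseline.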

[16] = target: Nuclear receptor subfamily 1 group I member 3 (Homo sapiens) (UniProt Q14994); assay: ATG_CAR_TRANS: Attagene TRANS-FACTORIAL HepG2 Assay for human Constitutive Androstane Receptor (CAR) (AID 2282969; active = hit-call score of the fitted dose curve at least 0.9, where 1 is the maximum;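 also: activators raise reporter mRNA above DMSO so AC50 marks induction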); details: HepG2 Attagene TRANS-FACTORIAL CAR reporter
In short: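 HepG2 cells transiently transfected with GAL4-UAS reporter units; TRANS format reads activity of exogenous chimeric NR-Gal4 protein. After 24 h dosing, reporter mRNA quantified by RT-PCR, 6-FAM labelling and capillary electrophoresis; gain of signal fitted against DMSO.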

[17] = target: Estrogen receptor (Homo sapiens) (UniProt P03372); assay: ATG_ERa_TRANS: Attagene TRANS-FACTORIAL HepG2 Assay for human Estrogen Receptor alpha (ERa) (AID 2282970; active = hit-call score of the fitted dose curve at least 0.9, where 1 is the maximum); details: HepG2 Attagene TRANS ERa GAL4 reporter, mRNA
In short: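 Human liver HepG2, transient transfection of multiple GAL4-UAS reporter units; TRANS format (exogenous NR-Gal4 chimera). 24 h dosing. Readout: reporter mRNA, RT-PCR, 6-FAM primer extension, HpaI digest, capillary electrophoresis. Positive direction vs DMSO.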

[18] = target: Androgen receptor (Homo sapiens) (UniProt P10275); assay: ATG_AR_TRANS: Attagene TRANS-FACTORIAL HepG2 Assay for human Androgen Receptor (AR) (AID 2282973; active = hit-call score of the fitted dose curve at least 0.9, where 1 is the maximum); details: HepG2 Attagene TRANS-FACTORIAL AR reporter transcription
In short: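 Steps: transfect HepG2 with multiple GAL4-UAS reporter transcription units (TRANS format, exogenous NR-Gal4 protein); dose 24 h; isolate RNA, reverse-transcribe, PCR-amplify, FAM-label, HpaI-digest; resolve by capillary electrophoresis. Positive direction vs DMSO.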

Chain of Signal transducer and activator of transcription 3 (Homo sapiens) (P40763 whole entry, looked up): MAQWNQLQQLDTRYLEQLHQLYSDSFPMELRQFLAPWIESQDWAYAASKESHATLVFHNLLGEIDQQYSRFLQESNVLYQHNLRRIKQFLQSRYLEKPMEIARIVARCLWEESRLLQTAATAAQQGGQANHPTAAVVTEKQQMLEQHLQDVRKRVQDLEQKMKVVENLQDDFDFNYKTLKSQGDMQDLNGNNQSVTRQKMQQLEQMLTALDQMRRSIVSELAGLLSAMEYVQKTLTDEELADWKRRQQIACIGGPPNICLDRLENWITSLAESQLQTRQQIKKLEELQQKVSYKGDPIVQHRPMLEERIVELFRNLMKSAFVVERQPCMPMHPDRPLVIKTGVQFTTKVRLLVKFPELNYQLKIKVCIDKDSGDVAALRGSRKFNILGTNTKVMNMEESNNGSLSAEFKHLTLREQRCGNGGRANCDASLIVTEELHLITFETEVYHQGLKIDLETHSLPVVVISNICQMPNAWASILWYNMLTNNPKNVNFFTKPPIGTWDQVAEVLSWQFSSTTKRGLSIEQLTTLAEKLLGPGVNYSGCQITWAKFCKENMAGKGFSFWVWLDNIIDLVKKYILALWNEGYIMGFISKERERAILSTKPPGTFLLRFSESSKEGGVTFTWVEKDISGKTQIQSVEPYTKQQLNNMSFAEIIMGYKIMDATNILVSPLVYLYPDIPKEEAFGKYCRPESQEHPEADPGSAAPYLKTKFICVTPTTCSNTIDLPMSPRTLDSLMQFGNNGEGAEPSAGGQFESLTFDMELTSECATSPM
Chain of Paired box protein Pax-6 (Homo sapiens) (P26367 whole entry, looked up): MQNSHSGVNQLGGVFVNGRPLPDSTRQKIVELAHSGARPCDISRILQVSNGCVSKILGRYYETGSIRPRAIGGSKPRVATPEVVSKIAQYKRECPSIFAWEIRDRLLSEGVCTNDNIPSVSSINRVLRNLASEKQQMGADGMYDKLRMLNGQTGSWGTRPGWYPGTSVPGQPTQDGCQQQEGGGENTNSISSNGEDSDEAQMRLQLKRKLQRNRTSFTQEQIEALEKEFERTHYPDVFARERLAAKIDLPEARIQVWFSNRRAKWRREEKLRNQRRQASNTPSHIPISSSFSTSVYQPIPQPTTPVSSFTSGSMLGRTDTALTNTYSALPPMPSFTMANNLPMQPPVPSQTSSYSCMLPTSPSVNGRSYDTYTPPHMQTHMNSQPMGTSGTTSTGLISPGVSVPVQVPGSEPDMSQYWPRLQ
Chain of Nuclear receptor subfamily 1 group I member 3 (Homo sapiens) (Q14994 whole entry, looked up, the tested form may be a part): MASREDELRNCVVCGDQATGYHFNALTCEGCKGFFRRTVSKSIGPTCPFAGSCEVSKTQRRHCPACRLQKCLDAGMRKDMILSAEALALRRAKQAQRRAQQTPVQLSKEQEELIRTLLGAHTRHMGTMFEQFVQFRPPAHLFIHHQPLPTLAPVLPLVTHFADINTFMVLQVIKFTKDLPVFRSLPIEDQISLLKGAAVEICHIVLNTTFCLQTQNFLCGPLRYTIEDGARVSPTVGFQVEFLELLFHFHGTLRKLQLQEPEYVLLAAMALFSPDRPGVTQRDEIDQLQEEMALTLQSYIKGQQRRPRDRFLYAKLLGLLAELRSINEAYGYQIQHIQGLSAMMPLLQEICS
Chain of X-box-binding protein 1 (Homo sapiens) (P17861 whole entry, looked up, the tested form may be a part): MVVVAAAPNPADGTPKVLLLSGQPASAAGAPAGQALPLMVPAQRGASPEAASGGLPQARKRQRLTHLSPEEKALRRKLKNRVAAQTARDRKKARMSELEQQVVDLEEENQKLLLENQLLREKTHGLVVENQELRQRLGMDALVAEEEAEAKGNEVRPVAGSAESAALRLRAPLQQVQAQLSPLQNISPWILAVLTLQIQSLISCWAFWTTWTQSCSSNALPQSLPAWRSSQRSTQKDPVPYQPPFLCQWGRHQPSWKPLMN
Chain of Estrogen receptor (Homo sapiens) (P03372 whole entry, looked up, the tested form may be a part): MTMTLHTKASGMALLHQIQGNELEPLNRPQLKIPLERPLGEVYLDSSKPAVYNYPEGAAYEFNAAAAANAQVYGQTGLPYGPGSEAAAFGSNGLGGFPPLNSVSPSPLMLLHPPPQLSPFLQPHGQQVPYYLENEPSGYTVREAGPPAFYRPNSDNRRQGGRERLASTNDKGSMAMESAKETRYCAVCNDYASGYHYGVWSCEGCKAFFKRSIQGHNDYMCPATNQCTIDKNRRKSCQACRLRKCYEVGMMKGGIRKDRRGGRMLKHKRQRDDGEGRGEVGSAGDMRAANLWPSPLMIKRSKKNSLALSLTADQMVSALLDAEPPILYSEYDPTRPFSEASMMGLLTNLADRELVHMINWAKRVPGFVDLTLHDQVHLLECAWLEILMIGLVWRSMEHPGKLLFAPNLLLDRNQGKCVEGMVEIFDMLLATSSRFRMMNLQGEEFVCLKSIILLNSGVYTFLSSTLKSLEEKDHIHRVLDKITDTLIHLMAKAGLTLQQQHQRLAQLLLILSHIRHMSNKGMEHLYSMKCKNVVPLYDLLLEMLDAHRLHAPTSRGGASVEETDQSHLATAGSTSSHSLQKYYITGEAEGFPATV
Chain of Androgen receptor (Homo sapiens) (P10275 whole entry, looked up, the tested form may be a part): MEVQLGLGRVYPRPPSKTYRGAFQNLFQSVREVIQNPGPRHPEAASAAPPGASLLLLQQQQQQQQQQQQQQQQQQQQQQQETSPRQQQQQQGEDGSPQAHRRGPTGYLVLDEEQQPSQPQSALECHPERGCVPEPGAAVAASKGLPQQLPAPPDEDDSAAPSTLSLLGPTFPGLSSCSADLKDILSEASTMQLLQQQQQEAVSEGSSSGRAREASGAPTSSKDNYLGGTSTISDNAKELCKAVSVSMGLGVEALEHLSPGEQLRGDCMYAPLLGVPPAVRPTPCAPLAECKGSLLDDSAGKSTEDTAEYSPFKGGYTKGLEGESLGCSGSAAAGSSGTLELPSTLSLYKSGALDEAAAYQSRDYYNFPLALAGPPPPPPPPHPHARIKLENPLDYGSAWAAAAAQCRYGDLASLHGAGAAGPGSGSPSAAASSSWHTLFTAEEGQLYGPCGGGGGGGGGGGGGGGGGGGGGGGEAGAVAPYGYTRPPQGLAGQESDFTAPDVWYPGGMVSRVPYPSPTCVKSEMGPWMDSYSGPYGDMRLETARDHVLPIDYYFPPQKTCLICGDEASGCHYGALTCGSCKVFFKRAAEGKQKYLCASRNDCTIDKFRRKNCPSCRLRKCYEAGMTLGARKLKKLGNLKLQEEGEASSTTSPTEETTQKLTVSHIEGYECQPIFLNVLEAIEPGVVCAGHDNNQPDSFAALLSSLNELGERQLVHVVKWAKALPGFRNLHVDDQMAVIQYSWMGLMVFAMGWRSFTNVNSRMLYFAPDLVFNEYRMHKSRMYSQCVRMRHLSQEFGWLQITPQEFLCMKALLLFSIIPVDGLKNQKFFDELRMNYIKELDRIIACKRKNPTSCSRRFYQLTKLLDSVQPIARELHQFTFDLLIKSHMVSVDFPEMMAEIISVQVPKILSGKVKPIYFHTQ
Chain of Transcription factor Sp1 (Homo sapiens) (P08047 whole entry, looked up): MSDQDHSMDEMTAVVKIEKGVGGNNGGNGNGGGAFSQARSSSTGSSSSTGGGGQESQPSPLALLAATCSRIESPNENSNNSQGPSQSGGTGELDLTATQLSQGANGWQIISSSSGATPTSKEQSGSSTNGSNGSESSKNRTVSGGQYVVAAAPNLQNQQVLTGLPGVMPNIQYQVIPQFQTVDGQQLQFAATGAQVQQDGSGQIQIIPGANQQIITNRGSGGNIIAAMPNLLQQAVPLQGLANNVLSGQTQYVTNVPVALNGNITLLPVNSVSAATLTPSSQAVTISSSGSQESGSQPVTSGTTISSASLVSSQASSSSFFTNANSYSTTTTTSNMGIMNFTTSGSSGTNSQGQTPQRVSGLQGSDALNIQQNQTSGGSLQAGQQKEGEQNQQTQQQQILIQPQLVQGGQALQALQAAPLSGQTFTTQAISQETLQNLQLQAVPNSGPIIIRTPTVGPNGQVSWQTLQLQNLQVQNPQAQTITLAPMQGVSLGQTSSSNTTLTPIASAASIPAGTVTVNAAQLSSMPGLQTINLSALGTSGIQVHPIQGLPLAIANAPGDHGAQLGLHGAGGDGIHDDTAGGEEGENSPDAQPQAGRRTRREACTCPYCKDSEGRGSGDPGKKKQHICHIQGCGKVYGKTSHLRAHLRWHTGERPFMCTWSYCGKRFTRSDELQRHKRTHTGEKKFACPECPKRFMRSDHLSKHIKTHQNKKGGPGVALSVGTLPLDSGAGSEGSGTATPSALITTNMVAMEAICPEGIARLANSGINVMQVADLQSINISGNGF

SMILES	outcome [1]	outcome [2]	outcome [3]	outcome [4]	outcome [5]	outcome [6]	outcome [7]	outcome [8]	outcome [9]	outcome [10]	outcome [11]	outcome [12]	AC50 [5]	outcome [13]	outcome [14]	outcome [15]	AC50 [13]	outcome [16]	outcome [17]	outcome [18]
C[N+](C)(C)CC1CO1 (configuration not stated)	inactive	inactive	inactive	inactive	inactive	inactive	inactive	inactive	inactive	inactive	inactive	inactive								
CC(C)(C)C(O)(CCc1ccc(Cl)cc1)Cn1cncn1 (configuration not stated)	inactive	inactive	inactive	inactive		inactive	inactive	inactive	inactive	inactive		inactive	1.79 µM (active)	inactive	inactive					
Cc1ccc(N)c(N)c1	inactive			inactive	inactive	inactive	inactive	inactive	inactive	inactive				inactive						
CCCCCOC(=O)c1ccccc1C(=O)OCCCCC	inactive			inactive	inactive	inactive	inactive	inactive	inactive	inactive	inactive				inactive	inactive	89.8 µM (active)	inactive	inactive	
CCCCC(CC)COC(=O)c1ccc(C(=O)OCC(CC)CCCC)c(C(=O)OCC(CC)CCCC)c1 (configuration not stated)	inactive	inactive		inactive	inactive	inactive	inactive	inactive	inactive	inactive		inactive		inactive	inactive			inactive		inactive

Source: PubChem BioAssay (EPA / NIEHS)
